Assay [1] can be described thus: qHTS RealTime-Glo MT Cell Viability Assay in HepG2 cells - 16 hour (AID 1224885). Note: nearly all actives have a fitted effect of over 50% in size. The method, boiled down: (§1)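 Luminescence read-out: viable HepG2 cells reduce a prosubstrate to a NanoLuc substrate, giving a signal proportional to live cell number. Reads taken at 0, 8, 16, 24, 32 and 40 h of compound exposure at 37 C.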
The nature of assay [2]: qHTS RealTime-Glo MT Cell Viability Assay in HEK293 cells - 8 hour (AID 1224887). Note: nearly all actives have a fitted effect of over 50% in size. Note: potency is the fitted concentration of half-maximal effect. In outline: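 Viable HEK293 cells reduce a cell-permeant prosubstrate; the product diffuses out and is consumed by NanoLuc in the medium to give light. Compounds went in after a 5 h incubation and plates were read over the treatment course.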
Background: qHTS replaces the single test concentration by a dilution series.

Assay [3] is described as follows: A CellTox Green Cytotoxicity Assay to monitor cytotoxicity in HEK293 cells - 16 hour (AID 1224888). Note: nearly all actives have a fitted effect of over 35% in size. Note: potency is the fitted concentration of half-maximal effect. The method, boiled down:
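Fluorescence intensity, read at 0, 8, 16, 24, 32 and 40 h of compound treatment, reflected dye binding to DNA of dead HEK293 cells; compounds (23 nL, DMSO) were added 5 h after plating cells with reagent.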

Assay [4] is described as follows: qHTS RealTime-Glo MT Cell Viability Assay in HepG2 cells - 0 hour (AID 1224889). Note: nearly all actives have a fitted effect of over 50% in size. The method, boiled down:
as §1

The nature of assay [5]: qHTS assay to identify small molecule antagonists of the estrogen receptor alpha (ER-alpha) signaling pathway using the BG1 cell line in the presence of 0.1 nM 17-beta-estradiol - cell viability counter screen (AID 1259241). Note: nearly all actives have a fitted effect of over 40% in size. The method, boiled down: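 CellTiter-Fluor read (30 min, 37C) on ER-alpha/ERE-luc VM7Luc4E2 cells; 22 hr compound treatment; agonist 0.1 nM E2 final; same-well multiplex.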

A short description of assay [6]: qHTS assay to identify small molecule antagonists of the androgen receptor (AR) signaling pathway using the MDA cell line in the presence of 0.5 nM R1881 - cell viability counter screen (AID 1259242). Note: nearly all actives have a fitted effect of over 45% in size. In outline:
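Viability of MDA-kb2 cells was multiplexed with the luciferase AR readout; after 16 hr with compounds and R1881 at 0.5 nM final, CellTiter-Fluor fluorescence was recorded.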

Assay [7] deals with Estrogen receptor (Homo sapiens) (UniProt P03372). Nature of the assay: qHTS assay to identify small molecule antagonists of the estrogen receptor alpha (ER-alpha) signaling pathway using the BG1 cell line in the presence of 0.1 nM 17-beta-estradiol (AID 1259244). Note: nearly all actives have a fitted effect of over 50% in size. In outline:
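Estradiol at 0.1 nM (final) stimulates the endogenous ER-alpha of VM7Luc4E2 cells carrying an ERE-driven luciferase; compounds are co-incubated 22 h at 37C and luciferase output quantified by luminescence.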

Assay [8] can be described thus: qHTS assay to identify small molecule HDAC inhibitors (AID 1259364).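 Note: wild-type HCT-116 cells with endogenous class I/II HDAC activity; top concentration of the series differs between compounds; nearly all actives have a fitted effect of over 45% in size.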 In outline:
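Read-out: luminescence of HDAC-Glo I/II reagent, 30 min RT, reflecting class I/II deacetylase activity in whole HCT-116 cells pre-exposed 2 h to DMSO-dissolved compounds.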

Assay [9] is described as follows: qHTS assay to identify small molecule HDAC inhibitors - cell viability counter screen (AID 1259365). In outline:
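To flag cytotoxic hits, 1,500 wild-type HCT-116 cells per well, plated the day before, receive test compounds for 2hr at 37 C before CellTiter-Glo reagent and a luminescence read.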

Assay [10] in a line: qHTS assay to identify small molecule agonists of the sonic hedgehog signaling (Shh) pathway (AID 1259368; calls by dose curve;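 note: NIH/3T3-derived 3T3Gli1-Luc cells carrying a stable Gli1-driven firefly luciferase reporter; series mostly up to about 92 µM; nearly all actives have a fitted effect of over 15% in size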). In outline:
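A Gli1 transcriptional response element controlled firefly luciferase in 3T3Gli1-Luc cells. Compounds and a positive control were added 4 hr after plating, and cells were incubated a further 24 hr at 37 C before luminescence detection.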

Assay [11] concerns the target Estrogen receptor beta (Homo sapiens) (UniProt Q92731). Nature of the assay: qHTS assay to identify small molecule antagonists of the estrogen receptor beta (ER-beta) signaling pathway (AID 1259378; active = well fitted inhibition curve with a large enough effect in the signal ratio in the repeat runs, not every such curve was filed as active; the % refers to the signal ratio; note: potency is the fitted concentration of half-maximal effect). In outline: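 ER-beta-UAS-bla HEK293T (GripTite) cells in 2% charcoal-stripped FBS medium were preincubated 6 hr at 37C, dosed with compound, then stimulated with 1 nM E2 (final) for 16 hr; beta-lactamase reporter read by B/G FRET fluorescence after 2 hr substrate loading.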

Assay [12] is described as follows: qHTS assay to identify small molecule phospholipidosis (PLD) inducers (AID 1259344; active = well fitted curve in the direction sought with a large enough effect; an effect the other way counts as inactive or inconclusive). In outline:
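HepG2 cells grown on collagen I take up LipidTOX Red while exposed to compound for 24 h; after fixation they are imaged at 20x and pit metrics are extracted.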

Assay [13] can be described thus: A CellTox Green Cytotoxicity Assay to monitor cytotoxicity in HepG2 cells - 8 hour (AID 1224890). Note: nearly all actives have a fitted effect of over 45% in size. The method, boiled down: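 Using 1536-well format, dye-containing HepG2 suspension was seeded, allowed 5 h at 37 C/5% CO2, dosed by pintool with compounds, positive and negative controls, and imaged for fluorescence across 40 h.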
Assay [14] in a line: qHTS assay to identify small molecule agonists of the sonic hedgehog signaling (Shh) pathway - cell viability counter screen (AID 1259366). Note: nearly all actives have a fitted effect of over 50% in size. Note: potency is the fitted concentration of half-maximal effect. The method, boiled down: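 Fluorescence from CellTiter-Fluor reports live cells in this counter screen. NIH/3T3-derived Gli1-Luc reporter cells receive test compounds for 24hr at 37C; reagent goes in at 23hr.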
A short description of assay [15]: qHTS assay to identify small molecule antagonists of the sonic hedgehog signaling (Shh) pathway - cell viability counter screen (AID 1259367). Note: nearly all actives have a fitted effect of over 55% in size. Note: potency is the fitted concentration of half-maximal effect. In outline: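 After a 4 hr settling period, 3T3 Gli1-Luc cells were treated with DMSO-dissolved chemicals and conditioned medium, kept 24 hr at 37C in 5% CO2, and assayed for viability by CellTiter-Fluor fluorescence following 1 hr reagent incubation.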

The nature of assay [16]: qHTS RealTime-Glo MT Cell Viability Assay in HEK293 cells - 24 hour (AID 1224886). Note: nearly all actives have a fitted effect of over 50% in size. Note: potency is the fitted concentration of half-maximal effect. The method, boiled down:
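Nonlytic real-time viability readout: viable cells convert prosubstrate to NanoLuc substrate, giving luminescence proportional to live cell number. HEK293, 600 cells/well, compound added after 5 h, continuous culture at 37 C.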

A short description of assay [17]: qHTS assay to identify small molecule antagonists of the sonic hedgehog signaling (Shh) pathway (AID 1259369; calls by dose curve; note: nearly all actives have a fitted effect of over 45% in size; note: potency is the fitted concentration of half-maximal effect). In outline:
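For antagonist detection, the reporter line received test compounds together with conditioned medium, incubated 24hr at 37 C, 5% CO2, then luminescence was recorded following 30min room-temperature luciferase reagent incubation.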

Assay [18] has as its target Androgen receptor (Homo sapiens) (UniProt P10275). Put plainly: qHTS assay to identify small molecule antagonists of the androgen receptor (AR) signaling pathway using the MDA cell line in the presence of 0.5 nM R1881 (AID 1259243). In outline:
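Reporter cells cultured without CO2 receive test chemicals, then 0.5 nM R1881 final; after 16 hr at 37C, ONE-Glo is added and light output recorded.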

Assay [19] addresses Estrogen receptor beta (Homo sapiens) (UniProt Q92731). Put plainly: qHTS assay to identify small molecule agonists of the estrogen receptor beta (ER-beta) signaling pathway (AID 1259377; active = well fitted activation curve with a large enough effect in the signal ratio in the repeat runs, not every such curve was filed as active; the % refers to the signal ratio). The method, boiled down: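 Screening used GripTite ER-beta-UAS-bla cells held in 2% charcoal-stripped FBS medium. After overnight (16 hr) compound incubation at 37C, beta-lactamase activity was detected with a FRET substrate by fluorescence.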

Inconclusive results are not listed. The source made the active and inactive calls. Unless noted, calls come from the whole dose curve; as a rule, active = well fitted curve in the direction sought with a large enough effect in the repeat runs; inconclusive = weak or mixed curves; inactive = no such curve, though single readings can be large; an effect the other way counts as inactive or inconclusive.

Chain of Estrogen receptor beta (Homo sapiens) (Q92731 whole entry, looked up): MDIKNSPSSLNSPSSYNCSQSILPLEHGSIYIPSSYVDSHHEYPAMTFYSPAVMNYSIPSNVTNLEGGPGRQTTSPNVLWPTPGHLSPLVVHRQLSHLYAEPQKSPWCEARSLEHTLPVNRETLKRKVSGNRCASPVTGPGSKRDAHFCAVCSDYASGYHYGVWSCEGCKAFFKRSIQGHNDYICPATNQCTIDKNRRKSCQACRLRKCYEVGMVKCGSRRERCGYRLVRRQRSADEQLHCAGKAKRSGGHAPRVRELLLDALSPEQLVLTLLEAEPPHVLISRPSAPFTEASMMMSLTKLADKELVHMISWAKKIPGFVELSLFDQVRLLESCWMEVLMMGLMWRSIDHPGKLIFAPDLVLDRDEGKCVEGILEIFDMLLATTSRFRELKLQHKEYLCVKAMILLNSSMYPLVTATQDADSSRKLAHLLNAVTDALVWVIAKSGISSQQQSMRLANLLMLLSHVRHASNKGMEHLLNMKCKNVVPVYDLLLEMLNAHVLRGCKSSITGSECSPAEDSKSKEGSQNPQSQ
Chain of Estrogen receptor (Homo sapiens) (P03372 whole entry, looked up): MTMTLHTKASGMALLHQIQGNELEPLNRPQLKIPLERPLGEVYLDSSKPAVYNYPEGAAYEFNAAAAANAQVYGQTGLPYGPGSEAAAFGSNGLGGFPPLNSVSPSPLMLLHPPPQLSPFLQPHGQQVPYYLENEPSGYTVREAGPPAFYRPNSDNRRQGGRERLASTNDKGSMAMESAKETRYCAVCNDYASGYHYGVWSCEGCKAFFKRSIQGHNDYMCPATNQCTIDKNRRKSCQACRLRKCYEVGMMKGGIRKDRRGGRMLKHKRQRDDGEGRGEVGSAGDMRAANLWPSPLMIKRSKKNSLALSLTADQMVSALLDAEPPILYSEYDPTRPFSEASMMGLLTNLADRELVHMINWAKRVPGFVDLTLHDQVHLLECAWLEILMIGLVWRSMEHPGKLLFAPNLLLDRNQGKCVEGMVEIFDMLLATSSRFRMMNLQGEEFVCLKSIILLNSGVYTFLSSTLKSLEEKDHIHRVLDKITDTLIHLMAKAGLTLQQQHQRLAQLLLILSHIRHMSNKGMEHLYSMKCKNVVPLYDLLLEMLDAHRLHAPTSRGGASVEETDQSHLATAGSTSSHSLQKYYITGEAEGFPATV
Chain of Androgen receptor (Homo sapiens) (P10275 whole entry, looked up): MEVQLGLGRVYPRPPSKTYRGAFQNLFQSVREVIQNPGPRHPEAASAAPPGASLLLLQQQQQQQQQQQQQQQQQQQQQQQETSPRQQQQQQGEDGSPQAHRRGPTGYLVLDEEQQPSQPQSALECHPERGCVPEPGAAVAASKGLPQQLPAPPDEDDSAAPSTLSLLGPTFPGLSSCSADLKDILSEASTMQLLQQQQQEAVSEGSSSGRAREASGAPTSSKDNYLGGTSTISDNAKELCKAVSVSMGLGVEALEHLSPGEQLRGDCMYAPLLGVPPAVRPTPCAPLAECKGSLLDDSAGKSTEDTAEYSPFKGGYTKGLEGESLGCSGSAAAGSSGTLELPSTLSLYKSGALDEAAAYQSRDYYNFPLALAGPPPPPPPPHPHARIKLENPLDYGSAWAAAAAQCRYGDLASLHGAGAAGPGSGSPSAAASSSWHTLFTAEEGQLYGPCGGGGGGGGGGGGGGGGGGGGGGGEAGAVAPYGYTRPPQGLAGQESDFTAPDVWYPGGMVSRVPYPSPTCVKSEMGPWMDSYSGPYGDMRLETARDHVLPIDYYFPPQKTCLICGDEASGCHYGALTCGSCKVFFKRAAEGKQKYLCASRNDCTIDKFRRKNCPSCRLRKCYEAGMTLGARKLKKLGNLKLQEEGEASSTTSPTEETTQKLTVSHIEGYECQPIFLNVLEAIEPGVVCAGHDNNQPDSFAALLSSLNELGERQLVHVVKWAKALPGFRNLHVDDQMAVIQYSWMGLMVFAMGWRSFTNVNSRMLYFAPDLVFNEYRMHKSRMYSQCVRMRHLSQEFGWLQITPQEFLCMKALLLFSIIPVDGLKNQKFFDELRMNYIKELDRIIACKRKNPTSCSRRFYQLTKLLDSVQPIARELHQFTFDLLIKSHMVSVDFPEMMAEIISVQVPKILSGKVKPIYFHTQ

Regarding `CCCCCc1ccc(O)cc1`, the Potency result in assay [1], in [4], in assay [5], in assay [6], in [7] and in [8] was “inactive” each time. The Potency result in [9], in assay [10] and in assay [11] was “inactive” throughout. The Potency is 21.9 µM (active) in [2] and 38.9 µM (active) in [3].
As for `C[C@H](O)CN(C)C`, the Potency result in [12] is “inactive”.
`CC1=C(/C=C/C(C)=C/C=C/C(C)=C\C(=O)O)C(C)(C)CCC1`: the Potency entry in [1], in assay [2], in assay [3], in [4], in assay [13] and in [5] was “inactive” throughout. Further, the Potency result in [6], in assay [8], in assay [9], in assay [14] and in [15] was “inactive” each time.
In the case of `CN(Cc1ccccc1)Cc1ccccc1`, the Potency result in assay [12] was “inactive”.
With `CSc1ccc(O)cc1C`, the Potency result in assay [1], in [16], in assay [3], in assay [4], in [13] and in assay [6] was “inactive” each time. Further, the Potency result in assay [8], in assay [9] and in assay [10] was “inactive” each time. Besides, the Potency in [14] is 43.3 µM (active); in [15], 27.3 µM (active); in assay [17], 13.7 µM (active); in [11], 54.5 µM (active).
Turning to `CC(C)(C)c1ccc(OC2CCCCC2O)cc1` (centres undefined), the Potency entry in [1], in assay [4], in assay [13], in assay [5], in assay [6] and in assay [8] was “inactive” each time. Also, the Potency result in [9], in [14] and in assay [10] was “inactive” in each case. Further, the results for the Potency in assay [16], in assay [18] and in assay [17] were 54.9 µM (active), 61.1 µM (active) and 38.6 µM (active), respectively. Further, the molecule was called inactive in [19].
Turning to `Nc1ccc(N)c([N+](=O)[O-])c1`, the results for the Potency in assay [14] and in assay [15] were 27.3 µM (active) and 21.7 µM (active), respectively.
With `CS(=O)(=O)c1ccc([C@@H](CC2CCCC2)C(=O)Nc2cnccn2)cc1Cl`, in [14], the Potency is 21.7 µM (active).
With `O=C1Cc2ccccc2C1`, the Potency entry in assay [17] was “inactive”.
